# Screens deposited in PubChem by National Center for Advancing Translational Sciences (NCATS).
# Most compounds without a hit are left out; they make up all but 3.8% or so of the library.
# GLS inhibitor: blocks human kidney-isoform glutaminase activity; O94925; GLS enzymatic activity, qHTS titration; Potency, µM (series often up to 45.5 µM), without a hit: at the highest dose activity change, negative = inhibition, actives largely listed as inhibitors; actives 0.21% (n = 410,000); AID 624170; note: % is set by controls: 0 for no effect and ±100 for the full control effect
# Target sequence (O94925 whole entry, looked up, canonical isoform): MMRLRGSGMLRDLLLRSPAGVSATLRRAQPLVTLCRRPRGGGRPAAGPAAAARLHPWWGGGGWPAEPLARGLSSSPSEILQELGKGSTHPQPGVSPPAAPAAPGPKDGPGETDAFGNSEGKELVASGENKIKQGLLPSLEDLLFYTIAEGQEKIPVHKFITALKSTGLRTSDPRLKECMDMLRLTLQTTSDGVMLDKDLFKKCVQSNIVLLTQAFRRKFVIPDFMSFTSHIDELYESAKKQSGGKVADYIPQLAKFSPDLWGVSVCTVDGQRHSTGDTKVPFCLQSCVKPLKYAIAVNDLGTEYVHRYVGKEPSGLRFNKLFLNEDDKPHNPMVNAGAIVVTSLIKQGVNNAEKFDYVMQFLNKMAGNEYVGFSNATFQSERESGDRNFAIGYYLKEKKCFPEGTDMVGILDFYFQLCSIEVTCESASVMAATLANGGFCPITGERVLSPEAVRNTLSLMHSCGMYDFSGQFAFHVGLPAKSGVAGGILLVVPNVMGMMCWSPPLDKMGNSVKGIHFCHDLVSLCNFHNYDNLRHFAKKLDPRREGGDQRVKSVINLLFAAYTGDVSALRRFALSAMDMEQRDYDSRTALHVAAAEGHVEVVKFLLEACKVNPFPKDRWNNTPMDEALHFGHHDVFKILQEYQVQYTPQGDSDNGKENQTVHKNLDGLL
#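 Glutamate formation by hKGA was monitored fluorometrically using coupled glutamate oxidase, HRP and Amplex Red. Substrate was added as 1 mM L-glutamine solution; incubation was 30 min at RT after an initial read.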
# GCN5L2 inh: GCN5L2 (KAT2A) acetyltransferase inhibition | Q92830 | Potency, µM (highest dose often 58.9 µM), for the others: at the highest dose activity change, negative = inhibition, actives largely listed as inhibitors | actives 0.21% (n = 390,000) | GCN5L2 HAT assay, ThioGlo1 CoA-SH fluorescence; note: % is set by controls: 0 for no effect and ±100 for the full control effect
#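 Titration-based screen in which CoA formation is detected via maleimide probe ThioGlo1 (50uM) turning fluorescent on thiol reaction; substrates H3(1-25) 75uM and acetyl-CoA 70uM, GCN5L2 20nM, 20 min incubation at room temperature.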
# Sfp inh: Sfp phosphopantetheinyl transferase inhibition; Q9F4F7; Biochemical Sfp PPTase activity, qHTS; Potency, µM, for the others: largest response in the series, negative = inhibition, most hits filed as inhibitors; actives 3.5% (n = 310,000);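 note: the enzyme is Sfp with the accession as filed and its product quenches rhodamine fluorescence; 0% = enzyme reaction without inhibitor and -100% = no enzyme wells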
#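 Fluorescence-quenching assay: 15 nM Sfp-PPTase preincubated 15 min at room temperature with compound, then 5 uM rhodamine-CoA and 12.5 uM BHQ-2-labelled YbbR peptide added. Fluorescence (ex 525/em 598 nm) read at start and after 30 min; difference gives rate.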
# VDR inhibitor: vitamin D3 receptor (human) inhibition; P11473; VDR-SRC2-3 peptide fluorescence polarization, 2 h; Potency, µM, inactives show max response, negative = inhibition, hits mostly inhibitors; actives 0.93% (n = 400,000); note: % is set by controls: 0 for no effect and ±100 for the full control effect
#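 The screen uses fluorescence polarization to detect compounds that interfere with recruitment of the SRC2-3 coactivator peptide to VDR; plates are read after 2 h at room temperature.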
# TrxR1 inh: rat TrxR1 inhibition; O89049; recombinant rTrxR1, NADPH fluorescence consumption, selenite substrate; Potency, µM (highest dose often 114 µM), inactives show top-dose activity change, negative = inhibition, actives largely listed as inhibitors; actives 1% (n = 390,000); note: % is set by controls: 0 for no effect and ±100 for the full control effect; nearly all actives have a fitted effect of over 65% in size
#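 Rat TrxR1 (90 nM in the dispensed reagent) was pre-reduced with 400 uM NADPH for 5 min at room temperature, then incubated with compound for 15 min. After 400 uM selenite was added, NADPH fluorescence (Ex 340/Em 450 nm) was followed for 8 min.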
# TrxR1 substrate: is turned over as a substrate by rat TrxR1; AID 588456; purified TrxR1 substrate turnover, NADPH consumption readout; actives 0.01% (n = 390,000); Potency, µM (series often up to 114 µM), inactives show at the highest dose activity change, negative = substrate turnover; O89049; note: % is set by controls: 0 for no effect and ±100 for the full control effect; nearly all actives have a fitted effect of over 50% in size
#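 Rat TrxR1, dispensed at 90 nM, was prereduced with 400 uM NADPH (final) for 5 min at ~22 deg C, then incubated with compound 15 min before 400 uM selenite. A first-read NADPH fluorescence drop versus no-compound background flagged substrates.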
# VDR inh confirm: confirmation of human vitamin D receptor inhibitors | Potency, µM, usual class: inhibitors | actives 89% (n = 840) | VDR-coactivator inhibition assay, qHTS confirmation | shares compounds with VDR inhibitor | AID 602199
# VDR FP: VDR (human) coactivator binding inhibition, fluorescein polarization; Potency, µM (highest dose often 57.1 µM), for inactives: at the highest dose activity change, negative = inhibition, hits mostly inhibitors; actives 48% (n = 840); shares compounds with VDR inhibitor; VDR-coactivator binding, fluorescein fluorescence polarization
# VDR bla reporter: inhibits human VDR in beta-lactamase reporter cells | VDR beta-lactamase reporter cells, FRET ratio; cells co-treated with VDR agonist LG190178 | shares compounds with VDR inhibitor | Potency, µM (series often up to 46.1 µM), for the others: at the highest dose activity change, negative = inhibition, most hits filed as inhibitors | actives 23% (n = 840); note: % is set by controls: 0 for no effect and ±100 for the full control effect
# VDR viability: cytotoxic in counter-screen for VDR inhibitors; shares compounds with VDR inhibitor; cytotoxicity counter-screen, cell viability, qHTS; Potency, µM (top dose mostly 48.3 µM), for the others: top-dose activity change, negative = cytotoxicity, usual class: cytotoxic; actives 18% (n = 840);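 note: plate controls were DMSO for no effect and high-concentration cycloheximide for full effect; nearly all actives have a fitted effect of over 75% in size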
# An asterisk follows results filed as active; ? = inconclusive; . = no result shown; [ ] = another dose, or the depositor's remark. Calls come from the whole dose curve; as a rule, active = well fitted curve in the direction sought with a large enough effect; inconclusive = small, poorly fitted or top-dose-only effect, or another doubt; inactive = no such curve, though single readings can be large; an effect the other way counts as inactive or inconclusive. Potency is the fitted concentration of half-maximal effect.
SMILES,GLS inhibitor,GCN5L2 inh,Sfp inh,VDR inhibitor,TrxR1 inh,TrxR1 substrate,VDR inh confirm,VDR FP,VDR bla reporter,VDR viability
COCCCn1c(SCc2nnc(-c3ccccc3)o2)nc2sc3c(c2c1=O)CCC3,-3%,-11%,-11%,-11%,-8%,2%,.,.,.,.
COc1ccc(N=Cc2nc(-c3ccccc3)oc2OC(=O)c2ccccc2)cc1,6%,-8%,-17%,40µM*,?,2%,9.5*,?,2%,6%
COc1ccc(S(=O)(=O)N(C)CC(=O)Nc2ccc3c(c2)OCO3)cc1,-5%,-1%,7%,-1%,11%,0%,.,.,.,.
O=C(O)CSc1cc(NS(=O)(=O)c2ccc(Cl)cc2)c2ccccc2c1O,2%,55%,10µM*,3.5µM*,?,-20%,30*,?,?,?
C/C(=N/NC(=O)c1ccc(C)s1)c1cccc(NC(=O)COc2ccc(Cl)cc2C)c1,17%,-15%,23%,5%,-8%,-3%,.,.,.,.
Cc1ccc(S(=O)(=O)c2nnn3c2nc(N2CCN(c4ccccn4)CC2)c2ccccc23)cc1C,3%,-9%,10%,-12%,19%,6%,.,.,.,.
CC1(C)Cc2ccccc2C2=NNC(=O)C2=N1,3%,0%,23%,11µM*,313%,124%,?,?,-14%,?
COC(=O)/C=c1/sc2nc3ccccc3n2c1=O,-3%,?,11µM*,?,-14%[57.1 µM],-1%[57.1 µM],3.2*,2.8µM*,6%,5%
COc1ccc(NC(=S)NC(=O)C2CCC2)cc1,15%,-7%,-5%,-3%,?,10%,.,.,.,.
Cc1cccc2c1NC(=O)/C2=C\C(=O)c1cccs1,0%,-8%,-13%,?,-28%,-9%,6.3*,8.9µM*,23µM*,30µM*
Cc1cc(Cl)c(OCCN2C(=O)NC(C)(C)C2=O)c(Br)c1,.,-8%,23%,8%,6%,4%,.,.,.,.
O=C(CCN1CCc2ccccc2CC1)c1ccc2c(c1)OCCO2,14%,-2%,40µM*,?,0.32µM*,3%,13*,11µM*,?,?
CC(=O)NCCNC(=O)C1(C)Cc2c(-c3cccc(NC(C)=O)c3)ccnc2O1 (stereo not drawn),4%,.,.,.,.,.,.,.,.,.
CC1CCc2c(sc(NC(=O)CCC(=O)O)c2C(=O)NC2CC2)C1 (stereo not drawn),-20%,-15%,8.9µM*,56µM*,-27%,-10%,27*,28µM*,10%,-5%
O=C1Nc2ccc(Br)cc2/C1=C/C(=O)c1ccc2c(c1)OCO2,0%,-8%,56µM*,40µM*,-13%,-5%,?,?,?,?
COc1ccc2[nH]c3c4c(ccc3c2c1)C(=O)C=CC4=O,?,-1%,6.3µM*,?,50µM*,-2%,7.1*,5µM*,6.5µM*,?
O=C(O)c1cccc(CN2C(=O)S/C(=C/c3cccc([N+](=O)[O-])c3)C2=O)c1,1%,-25%,71µM*,20µM*,-13%,-1%,18*,22µM*,-23%,-8%
CCc1ccc2occ(CC(=O)Nc3c(C(=O)Nc4ccc(Cl)cc4)oc4ccccc34)c2c1,13%,-7%,.,4%,20%,13%,.,.,.,.
O=C(O)C1CCN(Cc2ccccn2)CC1,0%,-12%,0%,-1%,13%[11.4 µM],11%[57.1 µM],.,.,.,.
CC(C)c1ccc(/C=c2\sc3nc(-c4ccncc4)nn3c2=O)cc1,9%,1%,-4%,22µM*,-11%,-2%,2.7*,?,-7%,18%
O=C1C=CC(=O)N1Cc1ccncc1,5%,.,.,-12%,?,5%,.,.,.,.
CCc1ccc(/C=C/C(=O)c2ccc(S(=O)(=O)N(C)C)cc2)cc1,3%,-2%,-27%,?,-11%,2%,?,6.3µM*,33%,?
O=C(c1ccco1)N1CCN(C(=O)c2cc(-c3ccccc3)nc3ccccc23)CC1,10%,-17%,0%,8%,-5%[57.1 µM],5%[57.1 µM],.,.,.,.
CCCC[n+]1ccn(-c2nc3ccccc3nc2[N-]S(=O)(=O)c2ccc(Br)cc2)c1,5%,?,-1%,12%,30%[11.4 µM],-17%[11.4 µM],.,.,.,.
O=C(Nc1ccc(N2CCOCC2)c(S(=O)(=O)Nc2ccc(Cl)cc2)c1)c1cnccn1,-7%,-21%,5.6µM*,79µM*,0%,-10%,17*,?,18%,-12%
SMILES,GLS inhibitor,GCN5L2 inh,Sfp inh,VDR inhibitor,TrxR1 inh,TrxR1 substrate,VDR inh confirm,VDR FP,VDR bla reporter,VDR viability
O=C(NCc1cccnc1)/C(=C\c1ccc(-c2cccc(Cl)c2)o1)S(=O)(=O)c1ccccc1,9%,11%,-23%,45µM*,11µM*,-7%,24*,?,6.5µM*,18µM*
COc1ccc(C)cc1NC(=O)NCc1ccco1,-9%,-12%,21%,-7%,21%[57.1 µM],9%,.,.,.,.
Cc1cccc(NC(=O)CSc2nc(=O)n(CCN3CCOCC3)c3c2CCC3)c1,0%,-10%,.,7%,1%[57.1 µM],-8%[57.1 µM],.,.,.,.
O=C(/C=C/c1ccc(Br)cc1)c1ccco1,-8%,-2%,5%,45µM*,-39%,4%[57.1 µM],24*,?,13%,13%
O=C(NCc1ccc2c(c1)OCO2)c1cccc(S(=O)(=O)N2CCCCC2)c1,-1%,1%,-20%,4%,18%,1%,.,.,.,.
Cc1ccc(S(=O)(=O)N(C)C[C@H]2Oc3cc(Br)ccc3S(=O)(=O)N([C@H](C)CO)C[C@@H]2C)cc1,-5%,.,.,.,.,.,.,.,.,.
COc1ccc(-n2c(SCC#N)nc3c(sc(=S)n3-c3ccccc3)c2=O)c(OC)c1,-17%,-5%,14µM*,25µM*,-11%,-10%,8.4*,?,31%,3%
Cc1ccc(/C=c2\sc3nc(-c4cccnc4)nn3c2=O)cc1,-13%,-8%,10%,?,?,-8%,2.2*,1.1µM*,3%,18%
